Results on 40 compounds are retold here after PubChem BioAssay (NCI).

Compounds without any hit were thinned out: in the full panel of roughly 83,000, 20% have a hit.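 Growth was measured after 48 h exposure to one concentration of compound in 96-well plates. Values under 10 count as active.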 A number with no mark means an inactive call. Active and inactive are the calls of the source.

The assay relates to ACHN renal. The experiment in a line: NCI-60 one-dose screen, 48 h (100 = growth as untreated, 0 = no growth, -100 = all killed). The settings on record: 10 µM unless noted. On the procedure: Growth inhibition of the ACHN human tumor cell line is measured as a screen for anti-cancer activity. Cells are grown in 96 well plates and exposed to the test compound for 48 hours. Compounds are tested at a single concentration, which is 10^-5 M for most compounds. The reported endpoint is percent growth (GI% or GIPRCNT), where numbers from 0 - 100% represent growth inhibition, and numbers from -100% - 0 represent cell death. For example, a value of 40 represents 60% growth inhibition. A value of 0 means no net growth occurred over the course of the experiment. A value of -40 indicates 40% of cells at the beginning of the experiment died by the end of the experiment. A value of -100 means all cells are dead at the end of the experiment.
NCI-60 Human Tumor Cell Lines Screen was performed using the standard one-dose NCI protocol, which is described in more detail at https://dtp.cancer.gov/discovery_development/nci-60/default.htm.
Compounds with GIPRCNT values below 10 were considered active. Activity score was based on GIPRCNT using the following formula: […]
Score is 0 for GIPRCNT values of 100 or above, 50 for GIPRCNT values of 0, and 100 for GIPRCNT values of -100.
For `Cc1ccccc1N1C(c2ccccc2)=NNC12C=CC(=O)c1c(O)cccc12` (stereo not given), the growth was 81.7%. As for `NC(N)=N/N=C/c1ccccc1`, the growth was 106%. Take `O=C(C=P(c1ccccc1)(c1ccccc1)c1ccccc1)CCl`: the growth was -85.7% (active). The same measure for `O=[N+]([O-])c1cccc([I+]c2ccccc2)c1`: 63.3%; for `CCOc1ccc([C@@H]2[C@@H](Oc3ccccc3)C(=O)N2c2cc(OC)c(OC)c(OC)c2)cc1`: 25.3%; for `COc1ccc2[nH]c(O)c(/C=c3/ccc4c(c3)N=C(c3ccc(F)cc3)N=4)c2c1`: 31.2%. The same measure for `COc1ccc2c(c1)N(CCO)C1=C(C(=O)OC1)C2c1cccc(Br)c1` (stereo not given): 28.4%. In the case of `COCCn1c(Nc2ccc(C(=O)NO)cc2)nc2ccccc21`, the growth is 57.1%. As for `O=C(c1ccccc1)N(CCCCl)C(=O)N(CCCCl)C(=O)c1ccccc1`, the figure is 90.9%; as for `O=C(OCc1ccc2c(Br)cc(Br)c(O)c2n1)c1cc2ccccc2[nH]1`, -100% (active); as for `O=C(C(Br)C(Br)c1ccccc1)C(Br)C(Br)c1ccccc1` (stereo not given), -96% (active). As for `O=C(NCC(c1ccsc1)N1CCCCCC1)c1ccc(C(F)(F)F)cc1` (stereo not given), the figure is 103%. On to `COc1ccc(/C(=C\c2cc(OC)c(OC)c(OC)c2)C(=O)Nc2nc3ccc(Cl)cc3s2)cc1`, for which the growth is 103%. As for `Cc1nc2ccc(Nc3nc(Cl)nc(N4CCOCC4)n3)cc2n1Cc1ccccc1`, the figure is 79.4%. For the compound `COc1ccccc1/C=N\NC(=S)Nc1ccc(F)cc1`, the growth is 87.5%. Consider `O=S(=O)(NCC[C@@H]1C[C@H]1c1ccc2ccccc2c1)c1ccc(C(F)(F)F)cc1`, for which the growth was 99.2%. As for `CC[C@H](Nc1nc(N)nc(C2CC2)c1C#N)c1nc2cccc(NCc3ccc(C(=O)NO)cc3)c2c(=O)n1-c1ccccc1`, the figure is -21% (active). The same measure for `CN1CCN(Cc2ccc(NC(=O)c3ccc(C#N)c(C#Cc4cnc(N)c5ncccc45)c3)cc2C(F)(F)F)CC1`: -56.4% (active); for `CCCCCCCCCCCCCC[N+](C)(C)CCCCCCCCCCCCCC`: 57.1%; for `COC(=O)C1(C)COP(=O)(NC23CC4CC(CC(C4)C2)C3)OC1` (stereo not given): 103%. As for `COC(=O)c1ccc(NC(N)=NCCC(C)(C)c2ccc(C(F)(F)F)cc2)nc1`, the figure is 65.2%. Take `COc1cc(CN2CCO[C@H](COc3cccc(F)c3)C2)ccc1Cl`: the growth is 53.9%. The same measure for `OC(c1cc2cc(Cl)ccc2c2cc(C(F)(F)F)ccc12)C1CCCCN1` (stereo not given): -78.2% (active).

In the case of `CNCc1ccccc1CN(CC(=O)Nc1ccc2c(c1)CC1(C2)C(=O)Nc2ncccc21)C(=O)C(C)(C)C` (stereo not given), the growth was 107%.

`Oc1c(C(c2ccc(F)cc2)N2CCCCC2)ccc2cncnc12` (stereo not given): the growth was 10.9%. As for `COc1ccc2[nH]c(C(=O)OCc3ccc4c(Br)cc(Br)c(O)c4n3)cc2c1`, the figure is -98.3% (active); as for `CN=C1C=C/C(=N/N=c2/ccn(O)cc2C)C=C1C`, 93.8%; as for `COc1ccc(/C=C(/C(=O)N2CCN(c3ccccc3)CC2)c2cc(OC)c(OC)c(OC)c2)cc1N`, 35.1%. The same measure for `COc1cc(C2CC(c3cccc(Nc4ccnc5cc(Cl)ccc45)c3)=NN2c2ccccc2)cc(OC)c1OC` (stereo not given): 45%.

As to `c1ccc2c(Cc3csc4ccccc34)csc2c1`, the growth is 93.1%.

As for `CCOCC(O)(c1ccc(Cl)cc1)c1ccc(Cl)cc1`, the growth is 98.7%. As for `N#Cc1c(N)n(C2OC(CO)C(O)C2O)c2ncnc(N)c12` (stereo not given), the figure is 8.86% (active); as for `COc1cc2c(cc1OCCCOc1cc3c(cc1OC)C(=O)N1CCC[C@H]1C=N3)C=CC(C)(C)O2`, 95.7%; as for `Cc1c(C)c(C)c([N+](=O)[O-])c([N+](=O)[O-])c1C`, 98.9%. The same measure for `O=NN(CC(=O)NNc1ccccc1)CC(=O)NNc1ccccc1`: 46.4%; for `O=C(Oc1c(Cl)c(Cl)c(Cl)c(Cl)c1Cl)C1CCCN1C(=O)OCc1ccccc1` (stereo not given): 17%. The same measure for `COc1ccc(Nc2ncccc2C(=O)NCc2cn(Cc3cc(OC)cc(OC)c3)nn2)cc1`: 93.8%.

Take `Cc1ccc(-c2cnc3sc4ccc(Cl)cc4n23)cc1`: the growth is 92.2%. Turning to `COc1ccc([C@@H]2[C@@H](Oc3ccccc3)C(=O)N2c2cc(OC)c(OC)c(OC)c2)cc1F`, the growth was 21.5%. The same measure for `COc1cccc(NC(=O)[C@H](C(C)C)n2c(=O)[nH]c3ccccc3c2=O)c1`: 104%.
